Laboratory results taken from ChEMBL document CHEMBL3988442, “University of Dundee, Small-Polar-MMV Screening Library” (2021).
For some assays here: Potency and affinity values are given separately.

What was measured:
Parameters in all cases: scale not given: direction of the effect not stated beside the values
[1] = target: Protein translocase subunit SecA (Escherichia coli (strain K12)) (UniProt P10408); experiment: Assay to Identify E. coli SecA ATPase Inhibitors; format: functional; conditions: 30 µM
Protein translocase subunit SecA (Escherichia coli (strain K12)), sequence (P10408 whole entry): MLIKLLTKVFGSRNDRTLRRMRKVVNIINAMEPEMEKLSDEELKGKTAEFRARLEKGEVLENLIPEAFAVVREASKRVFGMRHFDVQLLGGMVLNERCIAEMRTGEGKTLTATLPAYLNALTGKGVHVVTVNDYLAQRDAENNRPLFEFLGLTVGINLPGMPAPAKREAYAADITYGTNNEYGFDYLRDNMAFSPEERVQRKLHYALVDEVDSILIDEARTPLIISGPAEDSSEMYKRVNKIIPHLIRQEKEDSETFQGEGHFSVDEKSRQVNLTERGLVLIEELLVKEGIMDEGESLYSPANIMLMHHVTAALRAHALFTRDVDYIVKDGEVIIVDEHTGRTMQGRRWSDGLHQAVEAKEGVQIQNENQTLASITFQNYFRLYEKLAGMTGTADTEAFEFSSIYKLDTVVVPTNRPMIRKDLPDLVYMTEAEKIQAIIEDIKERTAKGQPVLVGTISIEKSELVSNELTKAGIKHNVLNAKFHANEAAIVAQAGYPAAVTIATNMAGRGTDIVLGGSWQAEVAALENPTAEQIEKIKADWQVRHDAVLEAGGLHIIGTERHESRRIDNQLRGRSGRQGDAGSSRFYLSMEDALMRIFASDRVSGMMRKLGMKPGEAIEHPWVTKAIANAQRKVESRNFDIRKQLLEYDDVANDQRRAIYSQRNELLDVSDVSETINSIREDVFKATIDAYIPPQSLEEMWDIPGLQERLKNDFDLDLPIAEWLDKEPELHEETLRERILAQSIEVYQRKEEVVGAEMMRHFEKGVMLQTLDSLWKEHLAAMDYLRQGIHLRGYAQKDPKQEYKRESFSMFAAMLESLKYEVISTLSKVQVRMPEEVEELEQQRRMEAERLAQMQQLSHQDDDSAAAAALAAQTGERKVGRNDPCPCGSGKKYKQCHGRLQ

[2] = target: T1, Ubiquitin-activating enzyme e1, putative (Leishmania donovani (strain BPK282A1)) (UniProt E9BSI1); experiment: Leishmania donovani Ubiquitin Activating Enzyme (LdE1); format: functional; conditions: 30 µM
T1 sequence (whole entry): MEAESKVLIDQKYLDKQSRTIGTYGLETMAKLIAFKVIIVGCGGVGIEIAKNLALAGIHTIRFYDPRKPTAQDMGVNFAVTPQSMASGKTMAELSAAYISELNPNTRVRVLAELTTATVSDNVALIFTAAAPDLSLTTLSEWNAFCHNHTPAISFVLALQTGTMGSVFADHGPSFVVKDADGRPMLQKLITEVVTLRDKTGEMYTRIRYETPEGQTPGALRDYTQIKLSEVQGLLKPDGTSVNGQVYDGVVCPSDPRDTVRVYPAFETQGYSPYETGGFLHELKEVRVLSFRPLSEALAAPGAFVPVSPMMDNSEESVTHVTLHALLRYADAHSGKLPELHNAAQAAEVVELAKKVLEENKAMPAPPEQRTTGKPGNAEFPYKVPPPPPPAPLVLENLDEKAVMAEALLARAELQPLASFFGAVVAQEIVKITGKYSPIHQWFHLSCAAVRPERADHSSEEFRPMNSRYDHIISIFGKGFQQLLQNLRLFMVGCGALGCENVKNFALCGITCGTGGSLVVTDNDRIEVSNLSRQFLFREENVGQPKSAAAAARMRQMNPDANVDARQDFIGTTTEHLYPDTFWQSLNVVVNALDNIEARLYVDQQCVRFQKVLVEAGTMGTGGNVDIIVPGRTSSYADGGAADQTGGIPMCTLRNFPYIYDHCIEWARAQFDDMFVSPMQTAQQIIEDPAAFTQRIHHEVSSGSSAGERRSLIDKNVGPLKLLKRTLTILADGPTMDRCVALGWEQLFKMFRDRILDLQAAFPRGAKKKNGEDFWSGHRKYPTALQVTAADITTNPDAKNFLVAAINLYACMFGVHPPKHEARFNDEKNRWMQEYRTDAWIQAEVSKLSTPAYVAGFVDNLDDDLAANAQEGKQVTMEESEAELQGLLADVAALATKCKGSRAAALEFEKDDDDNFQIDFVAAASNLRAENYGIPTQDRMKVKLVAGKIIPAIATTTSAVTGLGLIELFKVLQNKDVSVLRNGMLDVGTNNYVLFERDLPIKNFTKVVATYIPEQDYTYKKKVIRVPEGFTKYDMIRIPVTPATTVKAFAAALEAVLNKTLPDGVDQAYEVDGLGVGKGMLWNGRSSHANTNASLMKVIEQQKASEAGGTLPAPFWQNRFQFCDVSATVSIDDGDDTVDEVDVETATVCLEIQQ

[3] = target: AMP-activated protein kinase, AMPK (Homo sapiens) (UniProt P54646+O43741+P54619+Q9UGJ0+Q9Y478+Q13131+Q9UGI9); experiment: AMP-dependent Kinase enzyme assay. An in vitro enzyme assay that detects ADP turnover that is directly proportional to AMPK activity. This uses naive AMPK that is activated during the assay with MK-8722; format: functional; conditions: 30 µM
[4] = target: Sialic acid-binding Ig-like lectin 9 (Homo sapiens) (UniProt Q9Y336); experiment: Hs-Siglec9 ALPHAscreen SOP 20170721; conditions: 10 µM
Sialic acid-binding Ig-like lectin 9 (Homo sapiens), sequence (Q9Y336 whole entry): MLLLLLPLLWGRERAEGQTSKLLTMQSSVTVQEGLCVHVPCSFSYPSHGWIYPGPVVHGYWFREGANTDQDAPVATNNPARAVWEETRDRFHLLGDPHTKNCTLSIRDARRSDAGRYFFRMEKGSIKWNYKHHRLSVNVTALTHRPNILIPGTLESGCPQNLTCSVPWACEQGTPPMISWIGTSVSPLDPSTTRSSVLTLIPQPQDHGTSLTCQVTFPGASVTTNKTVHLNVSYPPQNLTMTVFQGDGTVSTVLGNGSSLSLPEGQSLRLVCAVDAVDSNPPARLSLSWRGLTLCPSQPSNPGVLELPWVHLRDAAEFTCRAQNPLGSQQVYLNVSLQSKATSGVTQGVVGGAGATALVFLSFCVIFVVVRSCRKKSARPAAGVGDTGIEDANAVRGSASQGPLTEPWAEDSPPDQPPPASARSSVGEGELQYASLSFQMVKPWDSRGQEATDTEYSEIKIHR

Trypanosoma cruzi = experiment: Trypanosoma cruzi phosphomannomutase and mannose-1-phosphate guanylyltransferase assay; format: functional; conditions: 10 µM
[5] = target: T2, Arginase-2, mitochondrial (Homo sapiens) (UniProt P78540); experiment: in vitro enzyme assay to detect the production of urea directly proportional to the activity of Arginase II; format: functional; conditions: 33.3 µM; also: in the data most compounds retested in dose-response had high values
T2 sequence (whole entry): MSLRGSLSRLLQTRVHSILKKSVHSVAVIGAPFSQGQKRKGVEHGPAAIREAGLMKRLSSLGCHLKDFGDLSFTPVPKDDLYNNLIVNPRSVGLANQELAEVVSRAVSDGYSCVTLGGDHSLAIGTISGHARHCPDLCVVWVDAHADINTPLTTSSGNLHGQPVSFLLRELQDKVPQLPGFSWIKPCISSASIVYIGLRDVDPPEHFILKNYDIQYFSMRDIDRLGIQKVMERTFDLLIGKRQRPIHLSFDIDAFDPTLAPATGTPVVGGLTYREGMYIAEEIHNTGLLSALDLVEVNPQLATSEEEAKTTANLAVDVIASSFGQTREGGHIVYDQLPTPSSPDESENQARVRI

[6] = target: T3, Proteasome subunit beta (Trypanosoma cruzi) (UniProt O96673); experiment: Trypanosoma cruzi proteasome chymotrypsin-like activity (TcProtChymo) assay.; also: in the data most compounds retested in dose-response had high values; format: functional; conditions: 9.37 µM
T3 sequence (whole entry): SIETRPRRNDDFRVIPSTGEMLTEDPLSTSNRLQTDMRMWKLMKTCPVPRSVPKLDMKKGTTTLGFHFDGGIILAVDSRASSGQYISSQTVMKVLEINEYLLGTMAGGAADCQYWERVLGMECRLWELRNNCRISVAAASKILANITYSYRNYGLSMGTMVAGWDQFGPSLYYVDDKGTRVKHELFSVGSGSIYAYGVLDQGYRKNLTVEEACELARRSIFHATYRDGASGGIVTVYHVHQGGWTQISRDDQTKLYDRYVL

Homo sapiens = species on record: Homo sapiens; experiment: To identify inhibition of the IFN signalling (Jak-Stat) pathway via expression of an eGFP reporter gene under the control of an IFN-stimulated response element (ISRE) containing MxA promoter.; format: functional; conditions: 30 µM
[7] = target: T4, Tyrosyl-tRNA synthetase, putative (Trypanosoma cruzi (strain CL Brener)) (UniProt Q4DSP6); experiment: Trypanosoma cruzi tyrosyl tRNA synthetase (TcYRS) _High Tyrosine SOP; format: functional; conditions: 30 µM; also: in the data most compounds retested in dose-response had high values
T4 sequence (whole entry): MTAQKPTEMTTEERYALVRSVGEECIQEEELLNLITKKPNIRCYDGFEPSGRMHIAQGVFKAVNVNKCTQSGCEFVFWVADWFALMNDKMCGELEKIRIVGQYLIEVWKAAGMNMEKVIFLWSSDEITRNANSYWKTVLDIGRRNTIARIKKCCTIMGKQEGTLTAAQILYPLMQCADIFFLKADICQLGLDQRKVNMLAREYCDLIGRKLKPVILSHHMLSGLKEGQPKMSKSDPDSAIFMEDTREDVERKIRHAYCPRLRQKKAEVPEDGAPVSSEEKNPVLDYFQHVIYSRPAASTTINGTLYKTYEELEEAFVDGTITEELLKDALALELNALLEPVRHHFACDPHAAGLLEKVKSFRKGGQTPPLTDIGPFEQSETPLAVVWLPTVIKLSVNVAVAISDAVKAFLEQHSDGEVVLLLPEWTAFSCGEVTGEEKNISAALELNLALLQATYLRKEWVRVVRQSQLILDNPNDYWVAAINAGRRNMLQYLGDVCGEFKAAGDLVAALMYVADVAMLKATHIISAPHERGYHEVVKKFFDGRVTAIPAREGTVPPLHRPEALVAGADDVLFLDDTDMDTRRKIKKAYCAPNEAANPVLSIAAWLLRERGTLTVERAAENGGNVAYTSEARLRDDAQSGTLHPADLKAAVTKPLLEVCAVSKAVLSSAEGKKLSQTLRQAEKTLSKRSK

[8] = target: T4, Tyrosyl-tRNA synthetase, putative (Trypanosoma cruzi (strain CL Brener)); experiment: Trypanosoma cruzi tyrosyl tRNA synthetase (TcYRS) SOP; format: functional; conditions: 30 µM
[9] = target: Chromo domain-containing protein 1 (Saccharomyces cerevisiae (strain ATCC 204508 / S288c) (Baker's yeast)) (UniProt P32657); experiment: ScCHD-1 Enzyme Inhibition Assay; format: functional; conditions: 30 µM; also: in the data most compounds retested in dose-response had high values
Chromo domain-containing protein 1 (Saccharomyces cerevisiae (strain ATCC 204508 / S288c) (Baker's yeast)), sequence (P32657 whole entry, the tested form may be a part): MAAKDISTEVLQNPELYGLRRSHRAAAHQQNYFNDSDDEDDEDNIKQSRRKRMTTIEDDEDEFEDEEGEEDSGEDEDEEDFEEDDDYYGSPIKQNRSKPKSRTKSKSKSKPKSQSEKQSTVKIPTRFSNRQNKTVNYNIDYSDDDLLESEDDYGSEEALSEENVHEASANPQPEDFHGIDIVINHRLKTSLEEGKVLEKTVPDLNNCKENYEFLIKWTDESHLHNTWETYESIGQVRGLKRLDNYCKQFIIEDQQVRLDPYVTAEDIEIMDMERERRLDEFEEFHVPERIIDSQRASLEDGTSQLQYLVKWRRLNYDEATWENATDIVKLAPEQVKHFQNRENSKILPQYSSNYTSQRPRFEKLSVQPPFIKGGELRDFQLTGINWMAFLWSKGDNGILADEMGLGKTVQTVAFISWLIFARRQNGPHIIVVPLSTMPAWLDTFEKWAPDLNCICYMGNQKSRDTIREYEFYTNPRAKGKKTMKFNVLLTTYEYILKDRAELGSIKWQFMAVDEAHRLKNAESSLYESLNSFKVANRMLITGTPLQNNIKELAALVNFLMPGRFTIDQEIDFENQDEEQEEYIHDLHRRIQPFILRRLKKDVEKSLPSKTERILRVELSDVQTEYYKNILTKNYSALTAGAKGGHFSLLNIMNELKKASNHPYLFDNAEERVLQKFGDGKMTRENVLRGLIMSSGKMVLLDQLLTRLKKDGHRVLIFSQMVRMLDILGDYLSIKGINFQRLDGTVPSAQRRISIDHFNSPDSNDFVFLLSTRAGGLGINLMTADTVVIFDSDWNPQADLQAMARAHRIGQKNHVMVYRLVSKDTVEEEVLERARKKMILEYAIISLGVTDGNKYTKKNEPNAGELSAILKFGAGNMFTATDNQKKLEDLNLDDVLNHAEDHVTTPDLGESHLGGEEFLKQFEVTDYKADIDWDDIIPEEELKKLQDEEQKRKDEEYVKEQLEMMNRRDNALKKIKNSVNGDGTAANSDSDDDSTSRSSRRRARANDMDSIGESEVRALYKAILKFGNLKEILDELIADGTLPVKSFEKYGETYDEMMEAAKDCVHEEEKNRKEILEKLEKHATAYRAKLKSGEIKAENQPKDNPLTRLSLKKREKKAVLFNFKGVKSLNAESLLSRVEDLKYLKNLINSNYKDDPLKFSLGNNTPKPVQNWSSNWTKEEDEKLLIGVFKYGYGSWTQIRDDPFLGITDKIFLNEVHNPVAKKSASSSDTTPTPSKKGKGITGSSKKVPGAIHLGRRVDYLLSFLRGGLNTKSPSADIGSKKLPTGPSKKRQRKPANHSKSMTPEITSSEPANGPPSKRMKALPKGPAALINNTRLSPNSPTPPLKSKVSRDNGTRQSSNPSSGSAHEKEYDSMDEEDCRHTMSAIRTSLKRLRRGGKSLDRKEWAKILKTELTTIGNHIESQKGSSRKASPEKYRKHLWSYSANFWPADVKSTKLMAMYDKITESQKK

| SMILES | Percent Effect [1] | Percent Effect [2] | Percent Effect [3] | Percent Effect [4] | Percent Effect (Trypanosoma cruzi) | Percent Effect [5] | Percent Effect [6] | Percent Effect (Homo sapiens) | Percent Effect [7] | Percent Effect [8] | Percent Effect [9] |
| --- | --- | --- | --- | --- | --- | --- | --- | --- | --- | --- | --- |
| Cn1cnc2c1CCN(Cc1nc(Cc3ccccc3)no1)C2 | -2.4% | -7.89% | -7.72% | -0.869% | 3.27% | 4.68% | -0.931% | 1.02% | 11.3% | 6.17% | 3.08% |
| COc1ccc(CN(C)Cc2nc3c(cnn3C)c(=O)[nH]2)cc1OC | -1.17% | 13.9% | 4.17% | 3.18% | -3.18% | 2.8% | 16.5% | 11.6% | 7.29% | 7.59% | -3.45% |
| COc1c(C)cnc(CN2CCC(N(C)C(C)C(N)=O)CC2)c1C (stereo unspecified) | -2.36% | 13% | 3.82% | -8.74% | -3.56% | -0.712% | 8.95% | 42.8% | 8.74% | 14.6% | -7.36% |
| Cc1ncc(CNCC2CCCN2c2cccnn2)s1 (stereo unspecified) | 0.235% | 8.86% | -1.3% | -1.84% | 3.79% | 5.38% | 15.9% | 22.7% | 9.38% | 12.7% | -17.8% |
| Cc1cc(C2CCCN(CCCNS(C)(=O)=O)C2)n[nH]1 (stereo unspecified) | -3.61% | 2.53% | -4.24% | 13.7% | -0.283% | -2.66% | -2.7% | -2.96% | 5.42% | 3.8% | -0.769% |
| CC(C)CN(C)c1ccc(C(=O)N2CCCC2c2cnn(C)c2)cn1 (stereo unspecified) | -0.585% | 5.26% | -6.48% | -6.28% | 3.46% | 1.44% | 8.71% | 11.2% | 7.39% | 23.5% | -10.4% |
| CCCN1CCN(C(=O)C(C)n2cc(Br)cn2)CC1 (stereo unspecified) | -1.59% | 15.6% | 5.22% | 7.33% | 3.05% | -137% | 10.3% | -2.4% | 7.53% | 21% | -7.35% |
| Cc1ncc(CN(C)C2CCCN(Cc3noc(C4CC4)n3)C2)s1 (stereo unspecified) | -3.21% | 5.26% | -3.55% | 4.27% | 7.52% | -0.766% | 8.02% | 14.3% | 2.45% | 12.2% | -9.03% |
| COCCN(C)CC(=O)N1C[C@H]2CC[C@@H]1CN(C(=O)c1ccncc1)C2 | -4.1% | 5.33% | -2.28% | 3.27% | -5.75% | 1.56% | 17.1% | 27.7% | 6.01% | 13.6% | -5.9% |
| CCn1ccnc1-c1nc2cc(S(=O)(=O)N3CCCC3)ccc2n1C | -6.04% | 0% | 3.54% | 25.2% | 4.31% | 6.36% | 4.97% | 2.47% | 3.23% | 10% | 100% |
| CCc1ncc(C(=O)N2CCCCC2Cn2cccn2)s1 (stereo unspecified) | -0.823% | 0% | 2.6% | -4.33% | -3.44% | 1.66% | -4.13% | 7.71% | 2.97% | -23.2% | 10.1% |
| CN(C)C(=O)c1cnc2n1CCN(Cc1ccccc1)C2 | 1.01% | 13.3% | 6.19% | -6.07% | -7.87% | 8.62% | 15.2% | 0.000462% | 3.19% | 8.97% | -5.59% |
| Cn1cc(-c2csc(N3CCN(C(=O)OC(C)(C)C)CC3)n2)cn1 | -0.688% | 4.17% | -13.6% | 7.74% | 1.85% | 30.5% | 8.42% | 57.3% | 10.5% | 12.8% | -1.57% |
| O=C(NC1(c2cccc(F)c2)CCOCC1)c1ccoc1 | -5.15% | 5.2% | -0.889% | 5.11% | 2.46% | -6.9% | 1.33% | -3.68% | 2.15% | 8.64% | -3.25% |
| Cc1cccnc1CN1CCC(c2nnc(Cn3cccn3)n2C)CC1 | -4.04% | 1.39% | 0.385% | -7.79% | -3.98% | 2.21% | 8.95% | -6.28% | 3.16% | 10.3% | -2.58% |
| CC1CCN(CCCNS(=O)(=O)c2cccc(F)c2)CC1 | -4.57% | 7.79% | 0.601% | 5.46% | -2.46% | -13.8% | 0.166% | -11.1% | 5.38% | 13.6% | -2.91% |
